Compound activity deposited in PubChem BioAssay by National Center for Advancing Translational Sciences (NCATS).
An excerpt weighted towards active compounds, which were near 12% of everything screened.
Sfp PPTase inh – Sfp phosphopantetheinyl transferase inhibition; Biochemical Sfp PPTase activity, qHTS; Potency, µM, for inactives: largest response in the series, negative = inhibition, actives largely listed as inhibitors; 310,000 compounds, 3.5% hits; AID 1490;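 also: the enzyme is Sfp with the accession as filed and its product quenches rhodamine fluorescence; 0% = enzyme reaction without inhibitor and -100% = no enzyme wells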
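Compounds were incubated with enzyme (final 15 nM) for 15 min at room temperature before substrate addition started the reaction. Fluorescence at 525 nm excitation, 598 nm emission was recorded immediately and after 30 minutes.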
Gal4-VP16 FLuc – inhibits Gal4-VP16 luciferase reporter, ROR gamma counter-screen; Drosophila S2 Gal4-VP16 UAS-luciferase, luminescence, 20 h; Potency, µM (doses to about 53.6 µM), for inactives: at the highest dose activity, negative = inhibition, hits mostly inhibitors; 310,000 compounds, 3.5% hits; AID 2546;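 also: Gal4-VP16 expression switched on by copper sulfate through the metallothionein promoter; nearly all actives have a fitted effect of over 50% in size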
RORgamma inh – blocks mouse ROR gamma transcriptional activity; Drosophila S2 Gal4-RORgamma UAS-luciferase reporter, 20 h; Potency, µM (highest dose often 53.6 µM), for inactives: at the top dose activity change, negative = inhibition, usual class: inhibitors; 310,000 compounds, 5.4% hits; AID 2551; also: nearly all actives have a fitted effect of over 60% in size
Target sequence (P51450 whole entry, looked up, the tested form may be a part): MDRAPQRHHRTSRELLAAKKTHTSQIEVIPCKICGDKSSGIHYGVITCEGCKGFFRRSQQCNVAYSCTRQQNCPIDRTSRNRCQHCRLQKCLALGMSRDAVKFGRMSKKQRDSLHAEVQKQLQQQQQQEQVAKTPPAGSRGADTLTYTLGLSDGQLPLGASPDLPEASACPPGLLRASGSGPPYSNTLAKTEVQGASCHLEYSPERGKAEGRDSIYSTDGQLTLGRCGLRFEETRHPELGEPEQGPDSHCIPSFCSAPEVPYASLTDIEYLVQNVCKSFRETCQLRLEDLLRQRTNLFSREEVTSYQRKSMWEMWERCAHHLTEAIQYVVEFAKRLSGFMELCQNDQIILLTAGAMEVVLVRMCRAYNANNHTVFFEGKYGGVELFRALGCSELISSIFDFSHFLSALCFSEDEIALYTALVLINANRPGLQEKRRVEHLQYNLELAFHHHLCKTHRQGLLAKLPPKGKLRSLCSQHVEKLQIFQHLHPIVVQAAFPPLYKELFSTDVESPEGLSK
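Drosophila Schneider cells stably carrying a metallothionein-driven Gal4 DBD–ROR gamma fusion and a UAS-Photinus luciferase reporter were exposed to compound for 1 hr, then induced with copper sulfate (700 uM final) for 20 hr at ambient temperature before luminescence reading.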
ALDH1A1 inh – blocks purified human ALDH1A1 activity. 220,000 compounds, 7.3% hits. Purified ALDH1A1, NADH fluorescence, propionaldehyde substrate. P00352. Potency, µM (titrated, usually from 75.3 µM), for inactives: top-dose activity, negative = inhibition, actives largely listed as inhibitors. AID 1030; active = well fitted inhibition curve with a large enough effect, not every such curve was filed as active; inconclusive = small, poorly fitted or top-dose-only effect, or another doubt; inactive = no such curve, though single readings can be large or run the other way;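 also: plate controls were no enzyme wells and a reference inhibitor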
PLK1 PBD inh – blocks phosphopeptide binding to human PLK1 polo-box domain. P53350. Plk1 PBD binding of FITC phosphopeptide, fluorescence polarization. Potency, µM, inactives show max response, negative = inhibition, usual class: inhibitors. 360,000 compounds, 2.8% hits. AID 720504; also: series mostly up to about 57 µM; nearly all actives have a fitted effect of over 65% in size
* hit, by the source's call; u = inconclusive; x = not tested or not shown; ! = repeats disagree; [ ] = dose if it differs, or a comment. Unless noted, calls follow the shape of the dose curve; as a rule, active = well fitted curve in the direction sought with a large enough effect; inconclusive = small, poorly fitted or top-dose-only effect, or another doubt; inactive = no such curve, though single readings can be large; an effect the other way counts as inactive or inconclusive. Unless noted, % is scaled to controls: 0 for no effect and ±100 for the full control effect; potency is read from the fitted curve at half-maximal effect.

SMILES	Sfp PPTase inh	Gal4-VP16 FLuc	RORgamma inh	ALDH1A1 inh	PLK1 PBD inh
O=C(CC12CC3CC(CC(C3)C1)C2)N/N=C/c1ccc([N+](=O)[O-])o1	2%	u	10µM*	-8%	-23%
O=C(NNC(=O)c1ccc(F)cc1F)c1ccc(-n2cnnn2)cc1	12%	-5%	-22%	x	-12%
Cc1cccc(NC(=O)CCS(=O)(=O)c2ccc3c(c2)NC(=O)CS3)n1	11%	0%	2%	x	30µM*
OCC1(CO)COC(C(Cl)(Cl)Cl)OC1	26%	-4%	-1%	x	x
CN(C)Cc1ccccc1-c1cccc2nccn12	x	x	x	x	-4%
CC(NC(=O)C1CCN(Cc2ccc(Oc3ccccc3)cc2)CC1)c1cccc2ccccc12 (stereo not drawn)	x	x	x	x	1%
O=C(O)CCc1ccc(-c2ccc(Br)cc2)n1Cc1ccco1	-1%	-9%	4%	u	u
CCOc1ccccc1NC(=O)CCS(=O)(=O)c1ccc2c(c1)CC(C)N2C(C)=O (stereo not drawn)	-19%	-12%	-4%	x	u
Cc1ccc(NC(=S)NNc2ccc([N+](=O)[O-])cc2S(=O)(=O)Nc2ccccc2C(=O)O)cc1C	40µM*	-27%	-34%	u	27µM*
O=C(O)CC(C(=O)O)N1C(=O)/C(=C/c2ccc(-c3nc4ccccc4s3)o2)SC1=S (stereo not drawn)	8.9µM*	-4%	2%	10µM*	-8%
CNC(=O)OCc1nc(SC2CCCCO2)n(C)c1COC(=O)NC (stereo not drawn)	x	x	x	x	-14%
CNc1nc(OCC(F)(F)F)nc(N2CCOCC2)n1	-1%	11%	-1%	7%	6.7µM*
Cc1ccc(C(C)C)cc1OCC(=O)Nc1ccc(N2CCCCC2)cc1	x	x	x	x	-4%
CCC(=O)N1N=C(c2ccc(Cl)cc2)CC1c1ccco1 (stereo not drawn)	-13%	-5%	36%	u	-1%
CCOc1ccc(NC(=O)C2CCCN(S(=O)(=O)c3ccc4[nH]c(=O)ccc4c3)C2)cc1 (stereo not drawn)	21%	u	u	x	27µM*
N#CCCn1cc(/C=N/O)c(-c2ccccc2)n1	12%	-9%	-15%	u	-10%
Cc1cc(C(=O)COC(=O)c2ccc[nH]c2=O)c(C)n1CCc1ccc(F)cc1	17%	-6%	-12%	17%	-13%
CCOC(=O)O[C@]1(C(=O)OCCl)CC[C@@H]2[C@H]3CCC4=CC(=O)C=C[C@]4(C)[C@@H]3[C@@H](O)C[C@@]21C	4%	-4%	-1%[10 µM]	x	x
Cc1ccc(-c2csc(N/N=C/C=C/c3ccccc3)n2)cc1	-23%	u	2.8µM*	22µM*	-17%
COc1ccc(-c2csc(N3CCN(c4cc5c(cc4Cl)nc(-c4ccncc4)n5CCOCCO)CC3)n2)cc1	45µM*	-1%	4%	x	27µM*
FC(F)Sc1ccc(NC(=S)NCC2CCCCC2)cc1	13%	10µM*	8.9µM*	u	-4%
O=C(CSCC(=O)Nc1nccs1)Nc1ccccc1	-2%	-22%	28%	-14%	-19%
O=S(=O)(c1cnc(Cl)c(Cl)c1)N1CCN(c2ncccn2)CC1	14%	1%	-7%	0.79µM*	-4%
C[C@H]1C[C@@H]2[C@H]3CCC4=CC(=O)C=C[C@@]4(C)[C@@]3(Cl)[C@@H](O)C[C@]2(C)[C@]1(OC(=O)c1ccco1)C(=O)CCl	35µM*	-22%[17 µM]	u	-2%[20.9 µM]	x
O=C(NC(Nc1nc2ccc([N+](=O)[O-])cc2s1)(C(F)(F)F)C(F)(F)F)c1cccnc1	7%	6.3µM*	u	u	-3%
SMILES	Sfp PPTase inh	Gal4-VP16 FLuc	RORgamma inh	ALDH1A1 inh	PLK1 PBD inh
O=[N+]([O-])c1ccc(-n2nncc2-c2ccc(Cl)cc2)cc1	12%	9%	6%	3%	-14%
CC(=O)N1c2ccc(S(=O)(=O)NCCC(=O)NCc3ccc(Cl)cc3)cc2CC1C (stereo not drawn)	16%	-16%	43%	x	6%
Cc1ccc(NC(=O)CN2C(=O)S/C(=C/c3ccc(-c4cccc(C(=O)O)c4)o3)C2=O)cc1	-17%	-6%	21%	4%	u
COc1ccc(S(=O)(=O)Nc2ccccc2C(=O)NCc2ccco2)cc1	-6%	0%	1%	u	11µM*
COc1ccc(N=c2oc3c(OC)cccc3cc2C(=O)NCc2ccco2)cc1OC	u	-13%	-53%	0.35µM*	1%
CCCCC(O)(CCN1CCOCC1)c1ccc(Cl)cc1 (stereo not drawn)	-5%	-2%	-18%	28µM*	-1%
COC(=O)/C=C1/S/C(=N/NC(=O)c2ccc(OC)cc2)NC1=O	2%	u	14µM*	x	-13%
COC(=O)C=P(c1ccccc1)(c1ccccc1)c1ccccc1	-24%	3%	-4%	13%	x
COc1ccc(Nc2ncccc2C(=O)Nc2ccccc2)cc1	-13%	-7%	-15%	u	2.7µM*
CC(C)Oc1cc2oc(=O)c3c(c2cc1Cl)CCC3	18%	0%	-2%	u	-8%
CNc1cc([N+](=O)[O-])ccc1N/C=C/C(=O)c1ccc2c(c1)OCO2	u	-27%	u	13µM*	-5%
CC(C)CC1=NN(C(=O)c2ccco2)C(O)(C(F)(F)F)C1 (stereo not drawn)	7%	14µM*	6.3µM*	-10%	-12%
Clc1ccc(-n2cc(-c3ccc(Br)cc3)[n+]3c2CCCCC3)cc1	2%	-10%	3%	x	1%
Cc1ccc(Cc2c(-c3ccc(Cl)cc3)nc3c(C)cc(Br)cn23)cc1	x	x	x	x	-23%
COc1ccc(CCN(Cc2ccccn2)C(=S)Nc2cccc(SC)c2)cc1OC	45µM*	-2%[10 µM]	10µM*	u	-15%
Cc1cc(C)nc(NS(=O)(=O)c2ccc(NC(=O)Cc3ccccc3)cc2)n1	0%	-4%	20%	-14%	u
COc1ccc(Nc2c(C3CC3)nc3nc(C)cc(C)n23)cc1	x	x	x	x	-7%
Cc1nc2c3cc(F)ccc3n(Cc3ccc(F)cc3)c2s1	u	-5%	-5%[10 µM]	-10%	-21%
c1csc(-c2noc(CN3CCc4sccc4C3)n2)c1	-11%	-12%	u	20µM*	0%
O=C(NC(c1ccccc1)c1ccccc1)c1cccc(S(=O)(=O)NCc2ccccc2)c1	7%	0%	u	4.5µM*	-1%
O=C(NCc1cccnc1)OC1CC2CC1[C@H]1CCCCN1C2=O (stereo partly drawn)	x	x	x	x	-14%
O=C(N/N=C\c1ccccc1O)c1ccccc1O	-3%	35µM*	1µM*	9%	x
COc1ccc(S(=O)(=O)N2CCC3CC2c2cc(N4CCOCC4)ccc23)cc1 (stereo not drawn)	x	x	x	x	-7%
COc1ccccc1N1CCN(C(=O)c2ccc(Cl)c(S(=O)(=O)N3CCOCC3)c2)CC1	3%	2%	-15%	x	-11%
NC1=NC(=O)/C(=C/c2ccc(Cl)cc2Cl)S1	u	2%	3%	x	-10%
COc1ccccc1CN1CC(C(=O)NCCCCc2ccccn2)CCC1=O (stereo not drawn)	x	x	x	x	-1%
CC1=NN(c2ccccc2)C(=O)C1C(=O)c1ccccc1 (stereo not drawn)	-8%	u	u	8%	-8%
O=C(Nc1cccc(Cl)c1)N1CCN2C(=O)c3ccccc3C12c1ccccc1 (stereo not drawn)	17%	-8%	u	1%	12µM*
